Records with an inconclusive call do not appear. A call without a number means that no potency is given here. Active and inactive are the calls of the source. Unless noted, calls come from the whole dose curve.
Assays:
[1] = Nuclear factor erythroid 2-related factor 2/antioxidant responsive element (Nrf2/ARE) small molecule agonists: luciferase reporter gene qHTS assay in human keratinocytes (AID 1919969); note: nearly all actives have a fitted effect of over 35% in size; note: potency is the fitted concentration of half-maximal effect
[2] = target: Gonadotropin-releasing hormone receptor (Homo sapiens) (UniProt P30968); test: Human gonadotropin-releasing hormone receptor (GnRHR) small molecule agonists, calcium flux assay in GnRHR-HEK293 cells (AID 1920063); note: nearly all actives have a fitted effect of over 35% in size
Summary of the method: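 We seeded human GnRHR-expressing HEK293 cells for 18 hours, loaded them with calcium dye for an hour at 37 C, added test compounds, and recorded fluorescence intensity kinetically for three minutes.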

[3] = target: KiSS-1 receptor (Homo sapiens) (UniProt Q969F8); test: Human kisspeptin (KISS1R) small molecule agonists, calcium flux assay in KISS1R-HEK293 cells (AID 1920064; active = well fitted activation curve with a large enough effect in the repeat runs)
Summary of the method: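 Kinetic calcium assay, 1 s sampling over 3 min at Ex/Em 480/540, in HEK293 cells engineered with human KISS1R; compounds delivered in DMSO after 1 h dye loading.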

[4] = G protein-coupled receptor (GPCR) small molecule agonists, calcium flux assay: HEK293 wild type cell line counter screen (AID 1920065)
Summary of the method: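 Calcium-sensitive dye, loaded 1 h at 37 C into cells cultured 18 h, reports compound-evoked calcium release as fluorescence (Ex/Em 480/540), measured over 3 min. Agonist mode; 15-point titrations, triplicate.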

[5] = p53 small molecule agonists, cell-based qHTS assay with human liver microsomes (AID 1963577);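 note: p53 response element beta-lactamase reporter cells with liver microsomes plus NADPH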
Summary of the method: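 16 h, 37 C exposure of p53RE-bla cells to compounds with human liver microsomes and NADPH (0.5 mg/mL final each); detection via LiveBLAzer mixture, 2 h dark at room temperature.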

[6] = p53 small molecule agonists, cell-based qHTS assay with rat liver microsomes (AID 1963578)
Summary of the method: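 With rat liver microsomes and NADPH present (0.5 mg/mL final each), p53RE-bla cells are treated with compound for 16 h at 37 C. LiveBLAzer detection mixture is then applied for 2 h at room temperature in the dark.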

[7] = p53 small molecule agonists, cell-based qHTS assay with human liver microsomes: qHTS cell viability counter screen (AID 1963579); note: nearly all actives have a fitted effect of over 45% in size
Summary of the method: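 In this multiplexed counter screen, the reporter plates were subsequently treated with CellTiter-Glo so that cell viability, reflected by luminescence, could be recorded for p53RE-bla cells dosed 16 h with compounds under microsomal activation (HLM and NADPH).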

[8] = p53 small molecule agonists, cell-based qHTS assay: qHTS cell viability counter screen (AID 1963581); note: nearly all actives have a fitted effect of over 45% in size
Summary of the method: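 Following 5 h attachment, HCT-116 p53RE-bla cells took up compound for 16 h at 37 C; the reporter was read with B/G FRET substrate (2 h RT), and viability then via CellTiter-Glo ATP luminescence.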

[9] = target: 5-hydroxytryptamine receptor 2A (Homo sapiens) (UniProt P28223); test: 5-hydroxytryptamine receptor 2A (HTR2A) small molecule agonists, cell-based qHTS assay (AID 1963587); note: nearly all actives have a fitted effect of over 30% in size; note: potency is the fitted concentration of half-maximal effect
Summary of the method: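 Kinetic calcium-flux fluorescence (2 min, 1 sec intervals) after compound addition in agonist mode. HTR2A-CHO cells were cultured 18 h, then dye-loaded 1 h at 37 C.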

[10] = target: Muscarinic acetylcholine receptor M1 (Homo sapiens) (UniProt P11229); test: Cholinergic receptor muscarinic 1 (CHRM1) small molecule antagonists, cell-based qHTS assay (AID 1963588); note: nearly all actives have a fitted effect of over 40% in size; note: potency is the fitted concentration of half-maximal effect
Summary of the method: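 CHRM1-CHO calcium-flux assay, antagonist mode. Cells were seeded 18 h, dye-loaded 1 h at 37 C and given compound for 5 min at RT, then acetylcholine was added at 50nM. FDSS fluorescence was read 3 min; 15 concentrations, three runs.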

[11] = target: Muscarinic acetylcholine receptor M1 (Homo sapiens) (UniProt P11229); test: Cholinergic receptor muscarinic 1 (CHRM1) small molecule agonists, cell-based qHTS assay (AID 1963589); note: nearly all actives have a fitted effect of over 35% in size
Summary of the method: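 Measures agonist-induced intracellular calcium rise. Stable human CHRM1 CHO line, 1 h dye load at 37 C, compounds from DMSO, kinetic fluorescence read.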

[12] = cAMP Responsive Elements (CRE) small molecule agonists, cell-based qHTS assay (AID 1963590)
Summary of the method: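 A CRE-responsive beta-lactamase reporter in HEK 293T cells was used. Treatment ran 3 h at 37 C; detection used LiveBLAzer B/G FRET substrate for 2 h at room temperature.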

[13] = cAMP Responsive Elements (CRE) small molecule antagonists, cell-based qHTS assay (AID 1963591; active = well fitted inhibition curve with a large enough effect in the signal ratio in the repeat runs, not every such curve was filed as active; the % refers to the signal ratio)
Summary of the method: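 HEK293T cells carrying a CRE-driven beta-lactamase reporter receive compound and NKH477 (0.25 uM final) for 3 h. Fluorescence from LiveBLAzer B/G FRET substrate is read after 2 h at room temperature.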

[14] = target: Beta-2 adrenergic receptor (Homo sapiens) (UniProt P07550); test: Adrenergic beta2 receptor (ADRB2) small molecule antagonists, cell-based qHTS assay (AID 1963592); note: series mostly up to about 92 µM; nearly all actives have a fitted effect of over 50% in size
Summary of the method: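 Cells (CHO, stable ADRB2 overexpression) incubated 18-20hr at 37C; compounds added from DMSO; agonist mix (1nM isoproterenol, 100uM IBMX, 25uM Ro-20-1724) added; 0.5hr RT; d2-cAMP and anti-cAMP-cryptate added; 1hr RT; 665/615 nm read.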

[15] = target: D(2) dopamine receptor (Homo sapiens) (UniProt P14416); test: Dopamine D2 receptor (DRD2) small molecule agonists, cell-based qHTS assay (AID 1963594); note: nearly all actives have a fitted effect of over 35% in size
Summary of the method: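 cAMP accumulation in DRD2-HEK293 cells measured by HTRF after 1 h detection; compounds added 10 min before NKH477 (200nM […]) forskolin-analogue stimulation, 30 min at room temperature, with Ro20-1724 present at 0.1 mM final.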

[16] = target: D(2) dopamine receptor (Homo sapiens) (UniProt P14416); test: Dopamine D2 receptor (DRD2) small molecule antagonists, cell-based qHTS assay (AID 1963595; active = well fitted inhibition curve with a large enough effect in the signal ratio in the repeat runs, with a control signal flat; the % refers to the signal ratio)
Summary of the method: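 Human DRD2 antagonist qHTS measuring cAMP by HTRF. The cells are exposed to compound for 10 min, then to NKH477 (200 nM) and quinpirole (12 nM) for 30 min at RT, with Ro20-1724 (0.1 mM) present throughout.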

[17] = p53 small molecule agonists, cell-based qHTS assay with rat liver microsomes: qHTS cell viability counter screen (AID 1963580); note: nearly all actives have a fitted effect of over 45% in size
Summary of the method: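 HCT-116 p53RE-bla, 4,000 cells/well, 5 h pre-incubation; cpd + rat liver microsomes 0.5 mg/mL + NADPH 0.5 mg/mL (final); 16 h, 37 C; CellTiter-Glo, 30 min RT; luminescence.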

[18] = p53 small molecule agonists, cell-based qHTS assay (AID 1963582; active = well fitted activation curve with a large enough effect in the signal ratio in the repeat runs, not every such curve was filed as active; the % refers to the signal ratio)
Summary of the method: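 In this cell-based concentration-response screen, a p53 response element drives beta-lactamase; cells received DMSO-borne compounds after 5 h culture and were incubated a further 16 h before FRET substrate development.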

[19] = target: 5-hydroxytryptamine receptor 2A (Homo sapiens) (UniProt P28223); test: 5-hydroxytryptamine receptor 2A (HTR2A) small molecule antagonists, cell-based qHTS assay (AID 1963586); note: nearly all actives have a fitted effect of over 45% in size; note: potency is the fitted concentration of half-maximal effect
Summary of the method: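 Antagonist-mode intracellular calcium assay: DOI (4 nM) added after 5 min compound pre-incubation at room temperature to dye-loaded HTR2A-CHO cells. Fluorescence followed for 3 min, sampled every second.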

[20] = target: Beta-2 adrenergic receptor (Homo sapiens) (UniProt P07550); test: Adrenergic beta2 receptor (ADRB2) small molecule agonists, cell-based qHTS assay (AID 1963593);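 note: CHO cells stably overexpressing human ADRB2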
Summary of the method: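 CHO cells stably over-expressing ADRB2 were plated overnight at 37C, then dosed with compounds plus a stimulation mix containing 100uM IBMX and 25uM Ro-20-1724 for 0.5hr at room temperature. cAMP was measured by HTRF competition, 1hr.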

Chain of Gonadotropin-releasing hormone receptor (Homo sapiens) (P30968 whole entry, looked up): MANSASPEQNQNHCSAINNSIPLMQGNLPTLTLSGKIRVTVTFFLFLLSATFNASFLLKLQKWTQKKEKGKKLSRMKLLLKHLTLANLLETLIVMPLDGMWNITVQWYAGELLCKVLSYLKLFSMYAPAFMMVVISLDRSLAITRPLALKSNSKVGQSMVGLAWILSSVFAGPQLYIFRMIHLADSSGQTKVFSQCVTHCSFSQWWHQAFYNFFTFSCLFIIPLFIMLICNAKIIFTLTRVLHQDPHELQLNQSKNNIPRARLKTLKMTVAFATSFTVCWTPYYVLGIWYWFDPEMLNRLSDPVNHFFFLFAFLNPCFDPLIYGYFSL
Chain of 5-hydroxytryptamine receptor 2A (Homo sapiens) (P28223 whole entry, looked up): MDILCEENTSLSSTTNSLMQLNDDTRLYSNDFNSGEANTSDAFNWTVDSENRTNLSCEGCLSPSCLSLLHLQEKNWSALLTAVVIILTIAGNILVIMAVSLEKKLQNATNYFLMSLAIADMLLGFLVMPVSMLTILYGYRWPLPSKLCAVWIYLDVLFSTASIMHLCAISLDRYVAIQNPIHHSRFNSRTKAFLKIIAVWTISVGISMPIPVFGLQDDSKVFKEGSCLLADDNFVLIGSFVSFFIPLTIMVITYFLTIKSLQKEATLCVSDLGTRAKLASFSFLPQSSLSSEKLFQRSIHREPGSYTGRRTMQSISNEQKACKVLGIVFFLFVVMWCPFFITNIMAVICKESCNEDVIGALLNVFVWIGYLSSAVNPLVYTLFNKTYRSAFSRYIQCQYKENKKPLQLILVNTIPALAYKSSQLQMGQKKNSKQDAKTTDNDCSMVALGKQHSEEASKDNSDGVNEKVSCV
Chain of Beta-2 adrenergic receptor (Homo sapiens) (P07550 whole entry, looked up): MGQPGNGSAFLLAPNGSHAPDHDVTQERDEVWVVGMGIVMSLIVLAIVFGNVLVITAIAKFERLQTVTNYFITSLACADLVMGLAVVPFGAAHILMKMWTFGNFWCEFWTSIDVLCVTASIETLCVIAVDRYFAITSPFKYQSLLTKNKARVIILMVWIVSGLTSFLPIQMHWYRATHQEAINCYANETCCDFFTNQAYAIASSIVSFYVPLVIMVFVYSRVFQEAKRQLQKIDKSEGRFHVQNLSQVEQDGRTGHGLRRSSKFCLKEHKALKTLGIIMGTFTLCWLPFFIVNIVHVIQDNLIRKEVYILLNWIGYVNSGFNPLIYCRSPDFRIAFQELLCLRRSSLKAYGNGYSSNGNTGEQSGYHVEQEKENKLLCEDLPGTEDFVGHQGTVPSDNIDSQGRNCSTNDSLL
Chain of KiSS-1 receptor (Homo sapiens) (Q969F8 whole entry, looked up): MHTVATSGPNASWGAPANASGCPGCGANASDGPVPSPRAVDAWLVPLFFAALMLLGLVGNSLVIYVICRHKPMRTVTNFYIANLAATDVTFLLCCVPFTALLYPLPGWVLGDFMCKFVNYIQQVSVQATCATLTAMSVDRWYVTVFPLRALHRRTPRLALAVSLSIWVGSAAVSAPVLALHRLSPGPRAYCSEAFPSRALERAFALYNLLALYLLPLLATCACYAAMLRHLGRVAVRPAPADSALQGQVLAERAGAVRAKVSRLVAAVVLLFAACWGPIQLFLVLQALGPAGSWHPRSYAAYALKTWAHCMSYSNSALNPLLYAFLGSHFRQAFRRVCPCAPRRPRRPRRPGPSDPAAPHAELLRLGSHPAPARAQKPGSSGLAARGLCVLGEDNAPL
Chain of D(2) dopamine receptor (Homo sapiens) (P14416 whole entry, looked up): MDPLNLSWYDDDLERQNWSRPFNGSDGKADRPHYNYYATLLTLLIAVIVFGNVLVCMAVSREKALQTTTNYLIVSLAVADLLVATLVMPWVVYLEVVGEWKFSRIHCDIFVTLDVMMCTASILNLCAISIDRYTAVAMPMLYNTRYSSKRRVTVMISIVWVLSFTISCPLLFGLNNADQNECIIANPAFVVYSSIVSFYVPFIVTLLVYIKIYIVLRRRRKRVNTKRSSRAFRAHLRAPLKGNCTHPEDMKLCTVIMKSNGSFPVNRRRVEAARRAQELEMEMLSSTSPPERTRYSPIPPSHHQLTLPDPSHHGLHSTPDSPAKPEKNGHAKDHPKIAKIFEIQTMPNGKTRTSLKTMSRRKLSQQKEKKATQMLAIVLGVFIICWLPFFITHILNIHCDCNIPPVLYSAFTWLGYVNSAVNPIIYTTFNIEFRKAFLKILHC
Chain of Muscarinic acetylcholine receptor M1 (Homo sapiens) (P11229 whole entry, looked up): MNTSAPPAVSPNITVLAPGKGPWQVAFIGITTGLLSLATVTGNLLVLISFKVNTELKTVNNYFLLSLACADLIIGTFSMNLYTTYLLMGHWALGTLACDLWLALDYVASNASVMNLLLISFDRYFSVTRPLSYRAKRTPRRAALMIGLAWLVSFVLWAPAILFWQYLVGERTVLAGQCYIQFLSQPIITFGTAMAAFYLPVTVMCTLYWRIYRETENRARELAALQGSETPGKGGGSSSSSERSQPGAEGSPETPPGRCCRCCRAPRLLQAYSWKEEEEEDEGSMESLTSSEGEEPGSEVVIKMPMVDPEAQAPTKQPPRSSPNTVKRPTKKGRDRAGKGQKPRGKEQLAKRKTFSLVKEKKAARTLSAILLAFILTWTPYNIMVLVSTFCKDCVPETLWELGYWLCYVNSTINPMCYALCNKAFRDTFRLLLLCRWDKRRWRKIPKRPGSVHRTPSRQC

SMILES	Potency [1]	Potency [2]	outcome [3]	outcome [4]	Potency [5]	Potency [6]	Potency [7]	Potency [8]	Potency [9]	Potency [10]	Potency [11]	Potency [12]	Potency [13]	Potency [14]	Potency [15]	Potency [16]	Potency [17]	Potency [18]	Potency [19]	Potency [20]
CCOC(C)=O	inactive	inactive	inactive	inactive	inactive	inactive	inactive	inactive	inactive	inactive	inactive	inactive	inactive	inactive	inactive	inactive	–	–	–	–
CCCCOCCOC(=O)CCCCCCCCC(=O)OCCOCCCC	inactive	inactive	inactive	inactive	inactive	inactive	–	inactive	inactive	inactive	inactive	inactive	inactive	inactive	inactive	inactive	inactive	inactive	inactive	inactive
CC(C)(C)C1=CC(=O)C(C(C)(C)C)=CC1=O	26.6 µM (active)	inactive	inactive	inactive	inactive	inactive	inactive	inactive	3.79 µM (active)	–	–	inactive	inactive	inactive	inactive	inactive	–	inactive	inactive	–
Clc1ccc(C(Cn2ccnc2)OCc2c(Cl)cccc2Cl)c(Cl)c1 (stereo not given)	11.9 µM (active)	inactive	inactive	inactive	inactive	inactive	–	–	–	11.6 µM (active)	inactive	inactive	–	–	inactive	inactive	inactive	–	–	inactive
Cc1oc(=O)oc1COC(=O)[C@@H]1N2C(=O)[C@@H](NC(=O)[C@H](N)c3ccccc3)[C@H]2SC1(C)C	inactive	inactive	inactive	inactive	–	inactive	inactive	inactive	inactive	inactive	inactive	inactive	inactive	inactive	inactive	inactive	inactive	inactive	inactive	–
COc1ccc2c(c1)C(=O)N(CCc1ccc(S(=O)(=O)NC(=O)NC3CCCCC3)cc1)C(=O)C2(C)C	inactive	inactive	inactive	inactive	inactive	inactive	inactive	–	inactive	inactive	inactive	–	–	inactive	inactive	inactive	inactive	–	–	inactive
NC(=O)N1c2ccccc2CC(=O)c2ccccc21	inactive	inactive	inactive	inactive	inactive	–	inactive	inactive	–	–	–	–	inactive	–	–	inactive	inactive	inactive	–	–
O=CN1CCOCC1	inactive	inactive	inactive	inactive	inactive	inactive	–	inactive	inactive	inactive	inactive	inactive	inactive	inactive	inactive	inactive	inactive	inactive	inactive	–
COc1cc(CNC(=O)CCCC/C=C/C(C)C)ccc1O	inactive	inactive	inactive	inactive	inactive	inactive	inactive	inactive	–	–	–	inactive	inactive	inactive	inactive	inactive	–	inactive	–	–
CC1=CC(O)CC(C)(C)C1 (stereo not given)	inactive	inactive	inactive	inactive	inactive	inactive	inactive	inactive	inactive	inactive	inactive	inactive	inactive	inactive	inactive	inactive	–	inactive	inactive	inactive
CCOC(=O)CC1(C)OCC(C)O1 (stereo not given)	inactive	inactive	inactive	inactive	inactive	inactive	inactive	–	inactive	inactive	–	inactive	inactive	inactive	inactive	inactive	–	inactive	inactive	inactive
CC(NC(CCc1ccccc1)C(=O)O)C(=O)N1C(=O)N(C)CC1C(=O)O (stereo not given)	inactive	–	inactive	inactive	inactive	inactive	inactive	inactive	inactive	inactive	inactive	inactive	inactive	inactive	inactive	inactive	–	inactive	inactive	–
Cn1c(N)c(N=O)c(=O)n(C)c1=O	inactive	inactive	inactive	–	inactive	–	inactive	inactive	inactive	inactive	inactive	–	inactive	inactive	inactive	inactive	inactive	inactive	inactive	–
CCOC(=O)CC(=O)c1cc(F)c(Cl)nc1Cl	inactive	inactive	inactive	inactive	–	inactive	inactive	inactive	inactive	–	inactive	inactive	inactive	inactive	inactive	inactive	inactive	inactive	–	inactive
O=C(O)Cc1csc(-c2ccc(Cl)cc2)n1	inactive	–	inactive	inactive	inactive	inactive	inactive	–	inactive	inactive	inactive	–	–	–	inactive	inactive	inactive	–	inactive	–
Nc1ccc(Oc2cccc(Oc3ccc(N)cc3)c2)cc1	inactive	inactive	inactive	–	inactive	inactive	inactive	inactive	–	inactive	inactive	inactive	inactive	inactive	inactive	inactive	inactive	–	0.84 µM (active)	–

Reference: PubChem BioAssay (Tox21)
